Drawing on PubChem BioAssay (NCI), this text covers growth for eight compounds.

This is part of a sample that, as a whole, favours compounds with a hit. Of some 83,000 tested, about 20% had one in any assay.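 Single-dose data. Exposure time 48 hours. Values below 10 considered active.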 Unmarked numbers belong to inactive results. Active and inactive are the calls of the source.

Test systems include NCI-H23 lung; NCI-H226 lung; NCI-H322M lung; HOP-62 NSCLC; NCI-H460 lung; 786-0 renal; MDA-MB-231 breast; SF-268 CNS; SF-539 CNS; M14 melanoma; U251 CNS; PC-3 prostate; UACC-62 melanoma; SK-MEL-28 melanoma; UO-31 renal; OVCAR-3 ovarian; SW-620 colon; MCF7 breast; HCT-116 colon; KM12 colon.
Holding throughout (assay): NCI-60 one-dose screen, 48 h (100 = growth as untreated, 0 = no growth, -100 = all killed)
What all share (conditions): 10 µM unless noted

As for `COc1ccc(/C=C\c2cc(OC)c(OC)c(OC)c2)cc1N/C=C\C(=O)c1c[nH]c2ccccc12`, the growth in the test on NCI-H23 lung is 26.6%; in the test with NCI-H226 lung, -0.606% (active); in the test with NCI-H322M lung it was 40.6%; in the test with HOP-62 NSCLC it was 39.3%; in the test with NCI-H460 lung, 6.44% (active); in the test on 786-0 renal it was 20.9%. Also, the growth is 18.4% in the test with MDA-MB-231 breast; 15.1% in the test on SF-268 CNS; -43.4% (active) in the test with SF-539 CNS; 11.3% in the test on M14 melanoma; 15.5% in the test on U251 CNS; 10.4% in the test with PC-3 prostate. Further, the growth is 31% in the test on UACC-62 melanoma; 33.8% with SK-MEL-28 melanoma; 26.4% in the test on UO-31 renal; -9.54% (active) in the test on OVCAR-3 ovarian; 24.7% in the test on SW-620 colon; 14.7% with MCF7 breast. The growth in the test on HCT-116 colon was 2.62% (active); with KM12 colon, 3.99% (active).
`C1CNC2CCCC2C1` (configuration not stated): the growth with NCI-H23 lung is 108%; in the test with NCI-H226 lung, 98.1%; in the test with NCI-H322M lung, 104%; in the test with HOP-62 NSCLC, 102%; in the test on NCI-H460 lung, 108%; with 786-0 renal, 105%. Further, the growth in the test with MDA-MB-231 breast is 118%; in the test with SF-268 CNS it was 104%; in the test on SF-539 CNS, 102%; in the test on M14 melanoma it was 107%; in the test with U251 CNS it was 105%; with PC-3 prostate it was 101%. The growth was 108% in the test on UACC-62 melanoma; 111% in the test on SK-MEL-28 melanoma; 82.5% in the test with UO-31 renal; 107% with OVCAR-3 ovarian; 103% with SW-620 colon; 99.7% in the test with MCF7 breast. The growth with HCT-116 colon is 108%; in the test with KM12 colon it was 97%.
Consider `C[CH2][Sn]([CH2]C)([CH2]C)[NH]S(=O)(=O)c1ccc(C)cc1`, for which the growth was 96.4% with NCI-H23 lung; 116% in the test on NCI-H226 lung; 111% with NCI-H322M lung; 121% in the test with HOP-62 NSCLC; 107% in the test with NCI-H460 lung; 109% with 786-0 renal. Moreover, the growth with MDA-MB-231 breast is 107%; in the test with SF-268 CNS it was 108%; in the test on M14 melanoma, 108%; in the test on U251 CNS, 99.5%; in the test with PC-3 prostate, 111%; with UACC-62 melanoma, 100%. In addition, the growth with SK-MEL-28 melanoma is 111%; in the test with UO-31 renal, 86.9%; in the test on OVCAR-3 ovarian it was 113%; in the test on SW-620 colon, 101%; with MCF7 breast it was 103%; with HCT-116 colon it was 106%. For the same compound, the growth in the test on KM12 colon was 105%.
With `C1CN1c1nc(N2CC2)nc(N2CC2)n1`, the growth was 15.8% in the test with NCI-H23 lung; 58.6% in the test on NCI-H226 lung; 78.1% in the test on NCI-H322M lung; 31.3% in the test with HOP-62 NSCLC; 16.5% with NCI-H460 lung; 9.79% (active) in the test with 786-0 renal. For the same compound, the growth with MDA-MB-231 breast was 87.8%; in the test on SF-268 CNS, 30.4%; in the test with SF-539 CNS, -7.16% (active); in the test with M14 melanoma, 25.1%; in the test on U251 CNS it was 7.27% (active); in the test with PC-3 prostate it was 45.2%. Also, the growth in the test on UACC-62 melanoma was 41.1%; with UO-31 renal it was 1.86% (active); with OVCAR-3 ovarian, 65.8%; with SW-620 colon it was 51.8%; with MCF7 breast, 20.9%; in the test with HCT-116 colon, 42.6%. In addition, the growth in the test on KM12 colon is 61.8%.
Take `CC1(C)CC2(CC(C)(C)c3cc(O)c(O)cc32)c2cc(O)c(O)cc21`: the growth was 108% with NCI-H23 lung; 85.7% in the test on NCI-H226 lung; 102% in the test with NCI-H322M lung; 95.9% in the test on HOP-62 NSCLC; 97.7% in the test on NCI-H460 lung; 94% in the test with 786-0 renal. Further, the growth is 91.5% in the test with MDA-MB-231 breast; 88.6% in the test on SF-268 CNS; 98.4% with SF-539 CNS; 98.1% in the test with M14 melanoma; 92.3% in the test on U251 CNS; 90.9% in the test on PC-3 prostate. Besides, the growth in the test with UACC-62 melanoma is 83.3%; with SK-MEL-28 melanoma, 97%; with UO-31 renal it was 75.2%; with OVCAR-3 ovarian it was 88.9%; in the test on SW-620 colon, 95.7%; with MCF7 breast, 94.5%. Moreover, the growth was 85.4% in the test on HCT-116 colon and 94.4% in the test with KM12 colon.
With `CCCCCN(CCCCC)CC(O)c1ccc(C)c(Cl)c1` (configuration not stated), the growth was 89.3% with NCI-H23 lung; 84.4% in the test on NCI-H226 lung; 102% in the test on NCI-H322M lung; 90.1% with HOP-62 NSCLC; 101% in the test on NCI-H460 lung; 98.2% in the test on 786-0 renal. The growth in the test with MDA-MB-231 breast is 97.4%; in the test on SF-268 CNS, 106%; in the test with SF-539 CNS it was 101%; in the test with M14 melanoma it was 96%; in the test on U251 CNS it was 92.4%; with PC-3 prostate, 91.8%. Also, the growth was 90.5% in the test with UACC-62 melanoma; 96.6% in the test on SK-MEL-28 melanoma; 88.3% with UO-31 renal; 103% in the test with SW-620 colon; 95.5% in the test on MCF7 breast; 82.1% in the test with HCT-116 colon. In the test on KM12 colon, the growth is 105%.
As for `CNc1ccc(C(=O)CC(O)CCC(C)C2OC(=O)CC(O)CC(=O)CC(O)CC(O)CC(O)CC(O)CC3(O)CC(O)C(C(=O)OC)C(CC(O[C@@H]4O[C@H](C)[C@@H](O)[C@H](N)[C@@H]4O)/C=C/C=C/C=C/C=C/C=C/C=C/C=C/C2C)O3)cc1` (some centres not stated), the growth in the test with NCI-H23 lung was -54.5% (active); with NCI-H226 lung, -37.7% (active); with NCI-H322M lung, 1.05% (active); with HOP-62 NSCLC, -25.9% (active); with NCI-H460 lung it was 3.55% (active); with 786-0 renal, -20.1% (active). For the same compound, the growth with MDA-MB-231 breast is -0.509% (active); with SF-268 CNS, -5.42% (active); in the test with SF-539 CNS it was 72.4%; in the test on M14 melanoma it was -47.5% (active); in the test on U251 CNS it was 23.8%; in the test with PC-3 prostate it was 15%. Further, the growth in the test on UACC-62 melanoma was 3.05% (active); in the test on SK-MEL-28 melanoma, -89.1% (active); in the test on UO-31 renal it was -58.6% (active); in the test on OVCAR-3 ovarian, -15% (active); in the test with SW-620 colon, 37%; with MCF7 breast, 8.58% (active). The growth in the test with HCT-116 colon was -16.4% (active); with KM12 colon, 7.61% (active).
Consider `O=C(Nc1ccc(S(=O)(=O)F)cc1)Oc1ccccc1`, for which the growth was 97.8% in the test on NCI-H23 lung; 99.5% with NCI-H226 lung; 94.8% with NCI-H322M lung; 93.3% in the test on HOP-62 NSCLC; 102% in the test on NCI-H460 lung; 102% in the test with 786-0 renal. Moreover, the growth is 104% with MDA-MB-231 breast; 102% in the test on SF-268 CNS; 104% in the test on SF-539 CNS; 110% in the test on M14 melanoma; 96.8% in the test with U251 CNS; 93.4% with PC-3 prostate. The growth in the test on UACC-62 melanoma was 97.5%; with SK-MEL-28 melanoma, 99.2%; with UO-31 renal it was 87%; with OVCAR-3 ovarian, 105%; in the test on SW-620 colon it was 97%; in the test on MCF7 breast, 91.6%. Moreover, the results for the growth in the test with HCT-116 colon and in the test on KM12 colon were 116% and 102%, respectively.
